From PubChem BioAssay (Tox21)
Several values for one entry are separate records, joined by “and”; a condition that tells them apart may be missing. Equal values may be shown once. Inconclusive results are not listed. A call without a number means that no potency is given here. The source holds several records for some structures; these can differ, active in one and inactive in another. Activity calls are given as the source filed them. Unless noted, the call rests on the fitted dose curve; in most records, active means well fitted curve in the direction sought with a large enough effect in the repeat runs; inconclusive means weak or mixed curves; inactive means no such curve, though single readings can be large; an effect the other way counts as inactive or inconclusive.

How the values were obtained:
[1] = qHTS assay to identify small molecule antagonists of the glucocorticoid receptor (GR) signaling pathway - cell viability counter screen (AID 720693); further: nearly all actives have a fitted effect of over 55% in size
[2] = qHTS assay for identifying genotoxic compounds that show differential cytotoxicity against isogenic chicken DT40 cell lines with known DNA damage response pathways - wild type cell line (AID 743012); further: nearly all actives have a fitted effect of over 60% in size; further: potency means the concentration at half of the fitted maximal effect
Summary of the method: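 Using parental DT40 (300 cells/well), compounds delivered in DMSO incubate 40 h at 37 C/5% CO2. CellTiter-Glo reagent then stands 30 min at room temperature, and luminescence gives cell viability.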

[3] = qHTS assay for identifying genotoxic compounds that show differential cytotoxicity against isogenic chicken DT40 cell lines with known DNA damage response pathways - Rev3 mutant cell line (AID 743014); further: nearly all actives have a fitted effect of over 55% in size; further: potency means the concentration at half of the fitted maximal effect
[4] = qHTS assay for identifying genotoxic compounds that show differential cytotoxicity against isogenic chicken DT40 cell lines with known DNA damage response pathways - Rad54/Ku70 mutant cell line (AID 743015); further: nearly all actives have a fitted effect of over 60% in size; further: potency means the concentration at half of the fitted maximal effect
[5] = qHTS assay to identify small molecule antagonists of the androgen receptor (AR) signaling pathway using the MDA cell line - cell viability counter screen (AID 743041; further: nearly all actives have a fitted effect of over 45% in size)
Summary of the method: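 Viability counter screen run alongside the AR antagonist reporter: cells seeded 5 h before compound, R1881 added, 16 h incubation at 37C without CO2, fluorescent CellTiter-Fluor signal quantified.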

[6] = qHTS assay to identify small molecule antagonists of the estrogen receptor alpha (ER-alpha) signaling pathway - cell viability counter screen (AID 743074; calls by dose curve;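 further: HEK293 cells carrying ER-alpha-UAS-bla reporter stimulated with 17beta-estradiol; nearly all actives have a fitted effect of over 45% in size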)
[7] = qHTS assay to identify small molecule antagonists of the estrogen receptor alpha (ER-alpha) signaling pathway using the BG1 cell line - cell viability counter screen (AID 743081);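 further: compound given together with 17beta-estradiol as the ER stimulus; nearly all actives have a fitted effect of over 45% in size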; further: potency means the concentration at half of the fitted maximal effect
Aromatase (Homo sapiens) = Aromatase (Homo sapiens) (UniProt P11511); test: qHTS assay to identify aromatase inhibitors (AID 743083); further: nearly all actives have a fitted effect of over 55% in size; further: potency means the concentration at half of the fitted maximal effect
[8] = qHTS assay to identify small molecule antagonists of the thyroid receptor (TR) signaling pathway - cell viability counter screen (AID 743064); further: nearly all actives have a fitted effect of over 50% in size; further: potency means the concentration at half of the fitted maximal effect
Summary of the method: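 Viability of T3-stimulated (1 nM final) GH3.TRE-Luc cells is measured by CellTiter-Fluor fluorescence after 23.5 h compound exposure at 37 °C plus 30 min reagent incubation.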

[9] = qHTS assay to identify small molecule antagonists of the thyroid receptor (TR) signaling pathway (AID 743065); further: nearly all actives have a fitted effect of over 55% in size; further: potency means the concentration at half of the fitted maximal effect
Summary of the method: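 GH3.TRE-Luc rat pituitary cells carrying two TR response elements driving luciferase were plated for 4 h, given compound plus 1 nM T3 (final), and incubated 23.5 h at 37 C. ONE-Glo luminescence measured reporter inhibition; CellTiter-Fluor fluorescence tracked cytotoxicity.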

[10] = biological target: Estrogen receptor (Homo sapiens) (UniProt P03372); test: qHTS assay to identify small molecule agonists of the estrogen receptor alpha (ER-alpha) signaling pathway (AID 743075; calls by dose curve;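 further: HEK293 GripTite cells with ER-alpha and UAS-driven beta-lactamase reporter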)
[11] = biological target: Estrogen receptor (Homo sapiens) (UniProt P03372); test: qHTS assay to identify small molecule agonists of the estrogen receptor alpha (ER-alpha) signaling pathway using the BG1 cell line (AID 743079); further: nearly all actives have a fitted effect of over 20% in size
[12] = qHTS assay to identify small molecule antagonists of the androgen receptor (AR) signaling pathway - cell viability counter screen (AID 743033; further: nearly all actives have a fitted effect of over 45% in size; further: potency means the concentration at half of the fitted maximal effect)
[13] = tested on: thyroid hormone receptor (rat, GH3 cells); test: qHTS assay to identify small molecule agonists of the thyroid receptor (TR) signaling pathway (AID 743066; calls by dose curve)
[14] = biological target: Estrogen receptor (Homo sapiens) (UniProt P03372); test: qHTS assay to identify small molecule antagonists of the estrogen receptor alpha (ER-alpha) signaling pathway (AID 743069; active means well fitted curve in the direction sought with a large enough effect in the signal ratio in the repeat runs, not every such curve was filed as active; the % refers to the signal ratio)
Summary of the method: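 Estradiol-stimulated ER-alpha-UAS-bla HEK293 cells, 18 hr compound exposure at 37C. LiveBLAzer B/G substrate, 2 hr RT, fluorescence read.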

[15] = qHTS assay to identify small molecule antagonists of the estrogen receptor alpha (ER-alpha) signaling pathway using the BG1 cell line (AID 743080; calls by dose curve;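 further: BG1 cells stimulated with 17beta-estradiol alongside compound; series mostly up to about 70 µM; nearly all actives have a fitted effect of over 25% in size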)
Summary of the method: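 BG1Luc4E2, endogenous ER-alpha, 4xERE-luc; 5 d charcoal-stripped FBS, phenol red free; 24 h plating; cpd + 17beta-estradiol 21.5 h, 37 C/5% CO2; CellTiter-Fluor viability 30 min, then ONE-Glo luciferase 30 min RT.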

[16] = biological target: Androgen receptor (Homo sapiens) (UniProt P10275); test: qHTS assay to identify small molecule agonists of the androgen receptor (AR) signaling pathway (AID 743036; active means well fitted activation curve with a large enough effect in the signal ratio in the repeat runs, with a control signal flat, not every such curve was filed as active; the % refers to the signal ratio)
Summary of the method: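 Screening used 2,000 AR-bla HEK293 cells per well, treated 16 h at 37C with test compounds in DMSO alongside positive and DMSO-only controls; beta-lactamase activity was then read by LiveBLAzer B/G FRET fluorescence after 2 h at room temperature.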

[17] = biological target: Androgen receptor (Homo sapiens) (UniProt P10275); test: qHTS assay to identify small molecule agonists of the androgen receptor (AR) signaling pathway using the MDA cell line (AID 743040; further: nearly all actives have a fitted effect of over 20% in size)
Summary of the method: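 Luminescence from ONE-Glo, read after 30 min at room temperature, reflects MMTV-driven luciferase in MDA-kb2 cells (AR- and GR-responsive). Treatment lasted 16 h at 37C, 0% CO2.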

[18] = biological target: Androgen receptor (Homo sapiens) (UniProt P10275); test: qHTS assay to identify small molecule antagonists of the androgen receptor (AR) signaling pathway using the MDA cell line (AID 743042; further: nearly all actives have a fitted effect of over 55% in size; further: potency means the concentration at half of the fitted maximal effect)
Summary of the method: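 MDA-kb2 cells (human breast carcinoma, stably carrying an MMTV-luciferase reporter responsive to AR and GR) were plated at 3,000 cells/well and preincubated 5 hr at 37C, then given compound plus R1881 agonist for 16 h. ONE-Glo luminescence was read.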

[19] = biological target: Androgen receptor (Homo sapiens) (UniProt P10275); test: qHTS assay to identify small molecule antagonists of the androgen receptor (AR) signaling pathway (AID 743035; active means well fitted inhibition curve with a large enough effect in the signal ratio in the repeat runs, not every such curve was filed as active; the % refers to the signal ratio)
Summary of the method: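 Using qHTS, AR-UAS-bla GripTite HEK293 cells received compound, then R1881, and were cultured 16 h at 37C/5% CO2 before a 2 h room-temperature LiveBLAzer B/G FRET substrate step and fluorescence measurement.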

Chain of Androgen receptor (Homo sapiens) (P10275 whole entry, looked up): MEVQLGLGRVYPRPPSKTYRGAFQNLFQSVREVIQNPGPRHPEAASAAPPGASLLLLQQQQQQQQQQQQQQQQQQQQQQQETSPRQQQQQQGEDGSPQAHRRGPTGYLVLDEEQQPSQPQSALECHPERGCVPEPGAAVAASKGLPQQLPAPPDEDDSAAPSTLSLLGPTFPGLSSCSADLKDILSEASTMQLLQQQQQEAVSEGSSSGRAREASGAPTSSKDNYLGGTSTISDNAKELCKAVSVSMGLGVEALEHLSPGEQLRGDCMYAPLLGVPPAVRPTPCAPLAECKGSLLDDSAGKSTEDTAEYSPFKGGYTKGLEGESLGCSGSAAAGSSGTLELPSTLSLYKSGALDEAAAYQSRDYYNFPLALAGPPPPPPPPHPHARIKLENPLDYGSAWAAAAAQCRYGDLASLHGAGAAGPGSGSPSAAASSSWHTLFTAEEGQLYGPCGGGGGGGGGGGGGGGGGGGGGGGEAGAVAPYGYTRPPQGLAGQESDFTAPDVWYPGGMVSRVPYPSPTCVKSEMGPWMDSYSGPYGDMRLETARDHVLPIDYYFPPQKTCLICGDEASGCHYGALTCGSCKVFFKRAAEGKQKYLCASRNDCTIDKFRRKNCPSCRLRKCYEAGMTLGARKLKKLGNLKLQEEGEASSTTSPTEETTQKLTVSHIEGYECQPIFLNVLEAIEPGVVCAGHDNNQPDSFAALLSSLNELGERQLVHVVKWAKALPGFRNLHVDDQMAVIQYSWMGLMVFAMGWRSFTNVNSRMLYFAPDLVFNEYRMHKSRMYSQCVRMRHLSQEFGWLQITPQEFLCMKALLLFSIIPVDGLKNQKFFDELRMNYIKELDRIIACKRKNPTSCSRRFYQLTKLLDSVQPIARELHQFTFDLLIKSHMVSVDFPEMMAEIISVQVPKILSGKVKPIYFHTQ
Chain of Aromatase (Homo sapiens) (P11511 whole entry, looked up): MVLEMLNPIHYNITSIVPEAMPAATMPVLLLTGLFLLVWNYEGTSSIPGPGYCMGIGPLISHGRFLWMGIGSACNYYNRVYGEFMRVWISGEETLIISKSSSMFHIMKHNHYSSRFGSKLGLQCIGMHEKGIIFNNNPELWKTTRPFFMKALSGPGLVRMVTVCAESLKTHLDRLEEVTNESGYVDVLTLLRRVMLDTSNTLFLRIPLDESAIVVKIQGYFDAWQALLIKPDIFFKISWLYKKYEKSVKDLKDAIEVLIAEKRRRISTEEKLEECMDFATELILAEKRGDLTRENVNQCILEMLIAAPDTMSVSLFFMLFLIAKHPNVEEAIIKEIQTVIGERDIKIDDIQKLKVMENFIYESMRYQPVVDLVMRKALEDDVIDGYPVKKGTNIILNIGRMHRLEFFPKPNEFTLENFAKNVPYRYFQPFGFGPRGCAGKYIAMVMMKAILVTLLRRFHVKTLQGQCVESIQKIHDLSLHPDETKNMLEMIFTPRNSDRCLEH
Chain of Estrogen receptor (Homo sapiens) (P03372 whole entry, looked up): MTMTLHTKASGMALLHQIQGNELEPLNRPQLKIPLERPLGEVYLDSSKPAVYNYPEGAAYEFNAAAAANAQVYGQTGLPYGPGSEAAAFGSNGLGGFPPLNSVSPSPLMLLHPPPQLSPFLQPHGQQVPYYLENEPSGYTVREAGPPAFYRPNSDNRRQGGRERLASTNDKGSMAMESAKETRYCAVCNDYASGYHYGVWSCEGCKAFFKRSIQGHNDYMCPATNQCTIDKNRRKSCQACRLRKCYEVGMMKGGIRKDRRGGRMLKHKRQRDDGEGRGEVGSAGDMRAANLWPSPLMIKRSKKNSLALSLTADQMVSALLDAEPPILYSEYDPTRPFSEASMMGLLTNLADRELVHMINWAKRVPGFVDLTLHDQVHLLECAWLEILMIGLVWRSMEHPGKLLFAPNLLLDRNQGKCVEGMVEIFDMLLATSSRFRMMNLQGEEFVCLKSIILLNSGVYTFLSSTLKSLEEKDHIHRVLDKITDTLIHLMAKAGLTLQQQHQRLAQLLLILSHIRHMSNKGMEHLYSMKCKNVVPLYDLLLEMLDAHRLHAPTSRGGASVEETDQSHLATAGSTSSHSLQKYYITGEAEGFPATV

Structure (SMILES)	Potency [1]	Potency [2]	Potency [3]	Potency [4]	Potency [5]	Potency [6]	Potency [7]	Potency (Aromatase (Homo sapiens))	Potency [8]	Potency [9]	Potency [10]	Potency [11]	Potency [12]	Potency [13]	Potency [14]	Potency [15]	Potency [16]	Potency [17]	Potency [18]	Potency [19]
CC(C)(S)C(=O)N[C@@H](CS)C(=O)O	inactive	inactive	inactive	inactive	inactive	inactive	inactive	inactive	–	–	–	–	–	–	–	–	–	–	–	–
CC[C@@]1([C@@H]2O[C@@H]([C@H]3O[C@@](O)(CO)[C@H](C)C[C@@H]3C)C[C@@H]2C)CC[C@H]([C@]2(C)CC[C@]3(C[C@H](O)[C@@H](C)[C@@H]([C@@H](C)[C@@H](OC)[C@H](C)C(=O)O)O3)O2)O1 (stereo in doubt)	inactive	473 nM (active) and 531 nM (active)	376 nM (active) and 531 nM (active)	531 nM (active) and 596 nM (active)	–	–	18.8 µM (active) and inactive	inactive	596 nM (active) and 376 nM (active)	376 nM (active) and 266 nM (active)	inactive	inactive	–	–	–	–	–	–	–	–
CCCCCCCCCCCCCCCCCCOCC(COP(=O)([O-])OCC[N+](C)(C)C)OC (stereo not drawn)	inactive	inactive	inactive	–	inactive	inactive	inactive	inactive	–	–	inactive	inactive	inactive	inactive	inactive	inactive	–	–	–	–
Oc1ccc(Cl)cc1C1CCCC1	inactive	48.6 µM (active)	15.4 µM (active)	27.3 µM (active)	inactive	inactive	inactive	–	–	–	inactive	–	–	inactive	–	inactive	–	–	–	–
C=CC(N)CCC(=O)O (stereo not drawn)	inactive	inactive	inactive	inactive	inactive	inactive	inactive	inactive	inactive	inactive	inactive	inactive	–	inactive	inactive	inactive	–	–	–	–
COc1ccc([C@@H]2CC(=O)c3c(O)cc(O[C@@H]4O[C@H](CO[C@@H]5O[C@@H](C)[C@H](O)[C@@H](O)[C@H]5O)[C@@H](O)[C@H](O)[C@H]4O)cc3O2)cc1O	inactive	inactive	–	inactive	inactive	inactive	–	inactive	inactive	inactive	inactive	inactive	inactive	inactive	inactive	inactive	inactive	inactive	inactive	–
O=C1c2ccccc2-c2n[nH]c3cccc1c23	inactive	9.44 µM (active)	–	9.44 µM (active)	–	inactive	–	inactive	–	–	–	inactive	inactive	inactive	–	–	–	inactive	inactive	–
O=P(O)(O)CP(=O)(O)O	inactive	inactive	–	inactive	inactive	inactive	inactive	inactive	inactive	inactive	inactive	inactive	inactive	inactive	inactive	inactive	inactive	inactive	inactive	inactive
CN(C)CCOc1ccc(/C(=C(/CCCl)c2ccccc2)c2ccccc2)cc1	inactive	11.9 µM (active) and 5.1 µM (active)	–	9.44 µM (active) and 2.03 µM (active)	inactive	–	inactive	21.1 µM (active) and 6.42 µM (active)	10.6 µM (active) and 10.2 µM (active)	11.9 µM (active) and 8.09 µM (active)	–	–	16.3 µM (active)	inactive	–	–	–	–	inactive and 57.2 µM (active)	–
CO/N=C(\C(=O)N[C@@H]1C(=O)N2C(C(=O)O)=C(CSc3cnns3)CS[C@H]12)c1csc(N)n1	inactive	inactive	–	inactive	inactive	inactive	inactive	inactive	–	–	inactive	inactive	inactive	–	inactive	inactive	inactive	inactive	inactive	–
